Assay [1] is described as follows: Confirmatory qHTS to identify inhibitors of SARS-CoV-2 cell entry (AID 1645844). Further: nearly all actives have a fitted effect of over 45% in size. In short, it runs like this: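 HEK293-ACE2 cells (Expi293F stably expressing human ACE2) were pretreated with compounds for 1 hr at 37C, then infected with MLV-based particles carrying Wuhan-Hu-1 spike (C-terminal 19-aa truncation). Luciferase luminescence read after 48 hr; normalized to spike PP (100%) and bald PP (0%).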

Assay [2] can be described thus: Primary qHTS to identify inhibitors of SARS-CoV-2 cell entry (AID 1645846). Further: nearly all actives have a fitted effect of over 45% in size. The note with it: SARS-CoV-2 pseudovirus cell entry assay, luminescence; activity change, negative = inhibition: at 57.1 µM (top of the series) unless noted. The gist of the method: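 HEK293 cells stably expressing human ACE2, pre-treated 1 h with compound, then infected with MLV particles pseudotyped with Wuhan-Hu-1 spike (C-terminal 19-aa truncation). Luciferase luminescence after 48 h at 37 °C, normalised to spike PP and bald PP.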

The nature of assay [3]: VSVG counterscreen qHTS to identify inhibitors of SARS-CoV-2 cell entry (AID 1645847). Further: nearly all actives have a fitted effect of over 65% in size. In short, it runs like this:
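HEK293-ACE2 cells (Expi293F, human ACE2) pretreated 1 h with compound, then infected with MLV-based VSV-G pseudotyped particles for 48 h at 37 C; luciferase luminescence normalized to VSV-G PP and bald PP wells.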
Background: Counterscreens check selectivity or assay interference.

A short description of assay [4]: Cytotoxicity counterscreen for inhibitors of SARS-CoV-2 cell entry (AID 1645845). Further: nearly all actives have a fitted effect of over 50% in size. As to conditions: outcome: dose series up to 57.1 µM unless noted. In short, it runs like this:
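Expi293F/hACE2 cells seeded overnight; cpd pin-transferred in DMSO, 1 h preincubation, + media, 48 h 37 C 5% CO2; ATPLite 1step luminescence; normalized to cells and no cells.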

Records with an inconclusive call do not appear. The source made the active and inactive calls. The call rests on the fitted dose curve.
Potency means the concentration at half of the fitted maximal effect.

`COc1ccc(-c2ccc3c(N4CCOC[C@@H]4C)nc(N4CCOC[C@@H]4C)nc3n2)cc1CO`: the Potency is 0.681 µM (active) in assay [1], 1 µM (active) in assay [2] and 0.429 µM (active) in assay [3].

For `Cc1noc2c1-c1ccccc1C(c1ccc(Cl)cc1)=N[C@H]2CC(N)=O`, the Potency result in assay [4] was “inactive”.

Consider `C=CC(=O)N1CC[C@@H](Oc2nc(Nc3ccc(N4CCC(N5CCN(C)CC5)CC4)cc3)c(C(N)=O)nc2CC)C1`, for which the Potency in assay [1] is 2.35 µM (active); in assay [3] it was 5.27 µM (active).

For the compound `COc1ccc(N(C)c2nc(C)nc3ccccc23)cc1`, the Potency in assay [1] is 6.81 µM (active); in assay [3], 4.82 µM (active). In assay [2], the activity change, negative = inhibition was -80.5%.

For `Cc1nnc(C[C@@H]2C=C(c3ccc(Cl)cc3)c3ccccc3-n3c(C)nnc32)o1`, the Potency entry in assay [1] was “inactive”. In assay [3], the Potency was 9.61 µM (active).

With `CO[C@@H]1[C@@H](O)[C@H](O)[C@@H](n2c3c(Cl)cccc3c3c4c(c5c6cccc(Cl)c6[nH]c5c32)C(=O)NC4=O)O[C@H]1CO`, the Potency was 0.961 µM (active) in assay [1], 1 µM (active) in assay [2] and 0.857 µM (active) in assay [3].

As to `O=c1c(-n2ccnn2)c[nH]n1-c1cc(N2CCOCC2)ncn1`, the Potency in assay [1] was 4.82 µM (active); in assay [2], 7.08 µM (active); in assay [3], 21.5 µM (active).

Turning to `Cn1cc(C2=C(c3cn(C)c4cc([N+](=O)[O-])ccc34)C(=O)NC2=O)c2ccccc21`, the Potency in assay [1] is 1.71 µM (active); in assay [3], 1.08 µM (active).

Turning to `c1cc(Nc2cc(C3CC3)[nH]n2)nc(Nc2ccc3nc[nH]c3c2)n1`, the values for the Potency in assay [1] and in assay [3] were 0.192 µM (active) and 0.242 µM (active), respectively. The activity change, negative = inhibition in assay [2] is -94.9%.

In the case of `CS(=O)(=O)N1CCC(NC(=O)c2[nH]ncc2NC(=O)c2c(Cl)cccc2Cl)CC1`, the Potency is 0.0341 µM (active) in assay [1] and 0.0961 µM (active) in assay [3]. The activity change, negative = inhibition in assay [2] was -94.8%.

Consider `CCC(C)CNCC(=O)N1CCc2sccc2C1c1cccc(C)n1` (stereo not given), for which the Potency result in assay [4] was “inactive”.

For the compound `C#Cc1cccc(Nc2ncnc3cc4c(cc23)OCCOCCOCCO4)c1`, in assay [4], the Potency entry is “inactive”.

On to `CN(C)CCN1C(=O)c2cccc3cc(NC(N)=O)cc(c23)C1=O`, for which the Potency in assay [1] is 9.61 µM (active); in assay [2], 7.08 µM (active); in assay [3] it was 12.1 µM (active).

`CNCCCOc1cc(F)c(-c2c(Cl)nc3ncnn3c2N[C@@H](C)C(F)(F)F)c(F)c1`: the Potency in assay [1] was 1.21 µM (active); in assay [3], 0.121 µM (active). The activity change, negative = inhibition in assay [2] was -85.4%.

Regarding `O=C(/C=C\n1cnc(-c2cc(C(F)(F)F)cc(C(F)(F)F)c2)n1)NNc1cnccn1`, the Potency in assay [1] is 3.04 µM (active); in assay [2], 2.82 µM (active); in assay [3], 1.71 µM (active).

For `CN[C@H]1CN(c2ccc3c(=O)c(C(=O)O)cn(-c4nccs4)c3n2)C[C@@H]1OC`, the results for the Potency in assay [1] and in assay [3] were 0.555 µM (active) and 0.622 µM (active), respectively.

For the compound `CC(=O)c1ccc2c(c1)c1cc(C(C)=O)ccc1n2CCNC(C)C`, the Potency in assay [1] was 0.0541 µM (active); in assay [3] it was 0.136 µM (active).

For `NC(=O)c1ccccc1Nc1ccnc(Nc2cccc(O)c2)n1`, the Potency is 9.61 µM (active) in assay [1], 8.91 µM (active) in assay [2] and 7.64 µM (active) in assay [3].

As to `CCN1C(=O)N2Cc3cc(OC)cc(OC)c3[C@@H](C)C=C2C12CCN(Cc1cc(C)cc(C)c1)CC2`, the Potency result in assay [4] was “inactive”.

`N#Cc1cccnc1N1CCN(C(=O)c2cccc(Cc3n[nH]c(=O)c4ccccc34)c2)CC1`: the Potency in assay [1] was 0.0681 µM (active); in assay [3] it was 0.0607 µM (active). For the same compound, in assay [2], the activity change, negative = inhibition is -93.1%.

For the compound `CNS(=O)(=O)Nc1nccc(Cc2c(C)c3ccc(Oc4ncccn4)cc3oc2=O)c1F`, the Potency in assay [4] is 14.1 µM (active).

For the compound `Nc1nc(-c2nn(Cc3ccccc3F)c3ncccc23)ncc1C1CC1`, the Potency was 5.41 µM (active) in assay [1] and 12.1 µM (active) in assay [3].

For the compound `CC(C)(O)[C@H]1CC[C@@](C)([C@H]2[C@@H](O)C[C@@]3(C)[C@@H]4C[C@H](O[C@@H]5O[C@H](CO)[C@@H](O)[C@H](O)[C@H]5O)[C@H]5C(C)(C)[C@@H](O[C@@H]6OC[C@@H](O)[C@H](O)[C@H]6O)CC[C@@]56C[C@@]46CC[C@]23C)O1`, the Potency result in assay [4] and in assay [2] was “inactive” each time.

For `COc1c(Nc2ncc(Cl)c(N[C@H]3[C@H](C(N)=O)[C@@H]4C=C[C@@H]3C4)n2)ccc2c1CCC(N1CCOCC1)CC2` (stereo not given in full), in assay [4], the Potency entry was “inactive”. Besides, the activity change, negative = inhibition in assay [2] was -55.4%.

Consider `CC(C)(c1ccc(OCC(O)CO)cc1)c1ccc(OCC(O)CCl)cc1` (stereo not given), for which the Potency entry in assay [4] was “inactive”. In addition, the activity change, negative = inhibition in assay [2] was -34.4%.

As for `O=C(N[C@H]1CCC[C@H](CO)C1)C1CCN(c2nc3cc(Cl)c(-c4ccc(Cl)cc4)cc3o2)CC1`, in assay [4], the Potency result was “inactive”. Moreover, the activity change, negative = inhibition in assay [2] was -9.89%.

Turning to `O=C(/C=C/c1ccc2ccc(C(F)(F)F)cc2n1)c1ccncc1`, the Potency result in assay [4] was “inactive”. For the same compound, the activity change, negative = inhibition in assay [2] is -5.32%.

The values are drawn from PubChem BioAssay (NCATS).
